# Experimental data from PubChem BioAssay (NCI).
# About 83,000 compounds went through this panel and 20% of them were active in at least one assay; those are over-represented in the sample as a whole.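 Activity criterion: percent growth below 10, measured after cells in 96-well plates were exposed to a single compound concentration for 48 hours.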 Values without a mark were called inactive. The source made the active and inactive calls.
# Tested on: COLO 205 colon
# Test: NCI-60 one-dose screen, 48 h (100 = growth as untreated, 0 = no growth, -100 = all killed)
# Details: 10 µM
row,SMILES,growth
1,COc1ccc(/C=C/C(=O)c2ccc(NC(=O)CN3C(=O)NC(C)(c4ccccc4)C3=O)cc2)cc1 (centres undefined),106%
2,Cc1ccc(C(C)C)cc1NC(=O)c1ccccc1O,100%
3,CC1(c2ccccc2)NC(=O)N(CC(=O)Nc2ccc(C(=O)/C=C/c3ccc(Br)cc3)cc2)C1=O (centres undefined),64.1%
4,C=C[C@@]12CN3CC[C@]1(O)[C@@](C(=O)OC)(CO2)c1[nH]c2ccccc2c1C3,33.7%
5,COc1ccc(/C=C/C(=O)c2ccc(S(=O)(=O)NCCNc3nc(Nc4ccc(F)cc4)nc(N(C)C)n3)cc2)cc1,49.2%
6,O=c1oc2ccccc2cc1-c1csc(N=Nc2c(O)[nH]c3ccc(Br)cc23)n1,127%
7,O=C(CSc1nnc(-c2c[nH]c3ccccc23)n1-c1ccccc1)Nc1ccc(C(=O)/C=C/c2ccccc2Cl)cc1,96.2%
8,O=C(NO)c1ccc(-c2nc3ccc4[nH]ncc4c3c3c2CCCC3)cc1,-20.1% (active)
9,CS(=O)(=O)Nc1ccc(-c2ccc3c(c2)ncn3-c2ccc(NC(=O)Nc3ccc(Br)cc3)cc2)cc1,-27.9% (active)
10,O=C(CS(=O)(=O)c1oc(-c2ccc(Cl)cc2)nc1S(=O)(=O)c1ccc(Cl)cc1)N1CCOCC1,10.5%
11,COc1cc(-c2nc3cc(Cl)c(Cl)cc3[nH]2)ccc1OCc1nnc(-c2ccc(Br)cc2)o1,51.4%
12,COc1cc2c3c(n(CCCn4ccnc4)c(=O)c2cc1OC)-c1nc2c(cc1C3=O)OCO2,34.2%
13,Cc1ccc(/C=C/C(=O)c2ccc(NC(=O)CSc3nnc(-c4c[nH]c5ccccc45)n3-c3ccccc3)cc2)cc1,102%
14,O=C(CSc1nnc(-c2ccc3nc(-c4ccccc4)[nH]c3c2)o1)Nc1ccc(Br)cc1,81.1%
15,O=C(CNc1nc(-c2ccccc2)cs1)Nc1ccccc1,-83.8% (active)
16,O=C(/C=C/Nc1ccc(F)cc1F)c1ccc2c(c1)Nc1ccccc1S2,80.6%
17,COc1cc(Cn2c(C(F)(F)F)cc3c(Cl)ncnc32)ccn1,79.9%
18,COc1ccc(-c2cc(C(=O)N=Nc3c(O)[nH]c4ccc(F)cc34)c3ccccc3n2)cc1,103%

row,SMILES,growth
1,O=C(Nc1ccccc1)Nc1nc2ccccc2s1,50.8%
2,O=C(CSc1nnc(-c2ccc3nc(-c4ccccc4)[nH]c3c2)o1)Nc1ccc(Cl)cc1,73.2%
3,CCOc1ccc(Nc2nc3ccccc3nc2Nc2ccc(OCC)cc2)cc1,95.9%
4,CNC(=O)c1cc(-c2ccc(NC(=O)Nc3ccc(C)cc3)cc2)nc2cccnc12,115%
5,Cc1ccc(C(=O)Nc2ccc(-n3c(C)nc4c(cnn4-c4ccccc4)c3=O)cc2)cc1,77.4%
6,COc1ccc(-c2cc(-c3cc(C(=O)c4ccccc4)n4ccc(C)cc34)nc(N)c2C#N)cc1,73%
7,C[C@H]1[C@H](C)CC[C@]2(COC(=O)CCC(=O)NCC#CCN3CCNCC3)CC[C@]3(C)C(=CC[C@@H]4[C@@]5(C)CCCNC(C)(C)[C@@H]5CC[C@]43C)[C@H]12,-76.9% (active)
8,O=c1[nH]c2ccc(Cl)cc2cc1CSc1ccc(Nc2nccc(-c3ccc(Cl)cc3)n2)cc1,4.59% (active)
9,COc1ccc(-c2cc(C(=O)N=Nc3c(O)[nH]c4ccccc34)c3ccccc3n2)cc1,-5.77% (active)
10,COc1ccc(-c2nc(S(=O)(=O)c3ccc(C)cc3)c(S(=O)(=O)CC(=O)N(C)Cc3ccccc3)o2)cc1,45.9%
11,COc1ccc(C(C)=C(c2ccc(OCCCN(C)C)cc2)c2ccc(OCCCN(C)C)cc2)cc1,-90.2% (active)
12,COc1cc2c3c(n(CCCNCCO)c(=O)c2cc1OC)-c1nc2c(cc1C3=O)OCO2,2.13% (active)
13,c1ccc(C(=C(c2ccc(OCCN3CCCCC3)cc2)c2ccc(OCCN3CCCCC3)cc2)C2CCCC2)cc1,-92.6% (active)
14,O=C(CSc1nnc(-c2c[nH]c3ccccc23)n1-c1ccccc1)Nc1ccc(C(=O)/C=C/c2ccc(Cl)cc2)cc1,89.7%
15,COc1cnc2c(c1)C(=O)c1c-2n(CCCNC(C)C)c(=O)c2cc(OC)c(OC)cc12,39.2%
16,COc1ccc(NC(=O)CSc2nnc(-c3ccc4nc(-c5ccc(Cl)cc5)[nH]c4c3)o2)cc1,96.8%
17,CN(CCO)c1oc(-c2ccccc2)nc1[P+](c1ccccc1)(c1ccccc1)c1ccccc1,-59.6% (active)
18,CN1CCc2c(sc3ncnc(N/N=C/c4ccc5ccccc5c4)c23)C1,36.3%

# Tested on: DU-145 prostate
# Test: as above
# Details: 10 µM
row,SMILES,growth
1,COc1ccc(/C=C/C(=O)c2ccc(NC(=O)CN3C(=O)NC(C)(c4ccccc4)C3=O)cc2)cc1 (centres undefined),87.7%
2,Cc1ccc(C(C)C)cc1NC(=O)c1ccccc1O,63.3%
3,CC1(c2ccccc2)NC(=O)N(CC(=O)Nc2ccc(C(=O)/C=C/c3ccc(Br)cc3)cc2)C1=O (centres undefined),59.8%
4,C=C[C@@]12CN3CC[C@]1(O)[C@@](C(=O)OC)(CO2)c1[nH]c2ccccc2c1C3,68.3%
5,COc1ccc(/C=C/C(=O)c2ccc(S(=O)(=O)NCCNc3nc(Nc4ccc(F)cc4)nc(N(C)C)n3)cc2)cc1,28.7%
6,O=c1oc2ccccc2cc1-c1csc(N=Nc2c(O)[nH]c3ccc(Br)cc23)n1,94.2%
7,O=C(CSc1nnc(-c2c[nH]c3ccccc23)n1-c1ccccc1)Nc1ccc(C(=O)/C=C/c2ccccc2Cl)cc1,82%
8,O=C(NO)c1ccc(-c2nc3ccc4[nH]ncc4c3c3c2CCCC3)cc1,1.34% (active)
9,CS(=O)(=O)Nc1ccc(-c2ccc3c(c2)ncn3-c2ccc(NC(=O)Nc3ccc(Br)cc3)cc2)cc1,29.8%
10,O=C(CS(=O)(=O)c1oc(-c2ccc(Cl)cc2)nc1S(=O)(=O)c1ccc(Cl)cc1)N1CCOCC1,32.3%
11,COc1cc(-c2nc3cc(Cl)c(Cl)cc3[nH]2)ccc1OCc1nnc(-c2ccc(Br)cc2)o1,47.2%
12,COc1cccc(C(N)=Nc2ccc(OCCCCCCn3cncn3)cc2)c1,33%
13,COc1cc2c3c(n(CCCn4ccnc4)c(=O)c2cc1OC)-c1nc2c(cc1C3=O)OCO2,13.4%
14,Cc1ccc(/C=C/C(=O)c2ccc(NC(=O)CSc3nnc(-c4c[nH]c5ccccc45)n3-c3ccccc3)cc2)cc1,93%
15,O=C(CSc1nnc(-c2ccc3nc(-c4ccccc4)[nH]c3c2)o1)Nc1ccc(Br)cc1,78.2%
16,O=C(CNc1nc(-c2ccccc2)cs1)Nc1ccccc1,14.1%
17,O=C(/C=C/Nc1ccc(F)cc1F)c1ccc2c(c1)Nc1ccccc1S2,89.4%
18,COc1cc(Cn2c(C(F)(F)F)cc3c(Cl)ncnc32)ccn1,-100% (active)
19,COc1ccc(-c2cc(C(=O)N=Nc3c(O)[nH]c4ccc(F)cc34)c3ccccc3n2)cc1,74.7%

row,SMILES,growth
1,O=C(Nc1ccccc1)Nc1nc2ccccc2s1,104%
2,O=C(CSc1nnc(-c2ccc3nc(-c4ccccc4)[nH]c3c2)o1)Nc1ccc(Cl)cc1,73.6%
3,CCOc1ccc(Nc2nc3ccccc3nc2Nc2ccc(OCC)cc2)cc1,45.1%
4,CNC(=O)c1cc(-c2ccc(NC(=O)Nc3ccc(C)cc3)cc2)nc2cccnc12,109%
5,NC(=Nc1ccc(OCCCCCCCCn2ccnn2)cc1)c1ccccc1,26.7%
6,Cc1ccc(C(=O)Nc2ccc(-n3c(C)nc4c(cnn4-c4ccccc4)c3=O)cc2)cc1,84.9%
7,COc1ccc(-c2cc(-c3cc(C(=O)c4ccccc4)n4ccc(C)cc34)nc(N)c2C#N)cc1,77.9%
8,C[C@H]1[C@H](C)CC[C@]2(COC(=O)CCC(=O)NCC#CCN3CCNCC3)CC[C@]3(C)C(=CC[C@@H]4[C@@]5(C)CCCNC(C)(C)[C@@H]5CC[C@]43C)[C@H]12,74.4%
9,O=c1[nH]c2ccc(Cl)cc2cc1CSc1ccc(Nc2nccc(-c3ccc(Cl)cc3)n2)cc1,4.82% (active)
10,COc1ccc(-c2cc(C(=O)N=Nc3c(O)[nH]c4ccccc34)c3ccccc3n2)cc1,-92.8% (active)
11,COc1ccc(-c2nc(S(=O)(=O)c3ccc(C)cc3)c(S(=O)(=O)CC(=O)N(C)Cc3ccccc3)o2)cc1,35.5%
12,COc1ccc(C(C)=C(c2ccc(OCCCN(C)C)cc2)c2ccc(OCCCN(C)C)cc2)cc1,-96.4% (active)
13,COc1cc2c3c(n(CCCNCCO)c(=O)c2cc1OC)-c1nc2c(cc1C3=O)OCO2,6.05% (active)
14,c1ccc(C(=C(c2ccc(OCCN3CCCCC3)cc2)c2ccc(OCCN3CCCCC3)cc2)C2CCCC2)cc1,-45.2% (active)
15,O=C(CSc1nnc(-c2c[nH]c3ccccc23)n1-c1ccccc1)Nc1ccc(C(=O)/C=C/c2ccc(Cl)cc2)cc1,79.7%
16,COc1cnc2c(c1)C(=O)c1c-2n(CCCNC(C)C)c(=O)c2cc(OC)c(OC)cc12,16.4%
17,COc1ccc(NC(=O)CSc2nnc(-c3ccc4nc(-c5ccc(Cl)cc5)[nH]c4c3)o2)cc1,55.4%
18,CN(CCO)c1oc(-c2ccccc2)nc1[P+](c1ccccc1)(c1ccccc1)c1ccccc1,4.07% (active)
19,CN1CCc2c(sc3ncnc(N/N=C/c4ccc5ccccc5c4)c23)C1,68.8%
